Results from PubChem BioAssay AID2018 (Sanford-Burnham Center for Chemical Genomics, 2009).
In all, about 1,200 compounds went through this assay and about 600 (50%) were called active. So high a share suggests a set chosen from earlier hits. This is one part of the list. Entries with a potency or affinity are not part of this list. A number with no mark means an inactive call. No stated cut-off is given here; in the data, active means inhibition above about 42%; inactive means the rest.

Molecular target: SUMO-conjugating enzyme UBC9 (Homo sapiens) (UniProt P63279)
Sequence (P63279 whole entry, looked up): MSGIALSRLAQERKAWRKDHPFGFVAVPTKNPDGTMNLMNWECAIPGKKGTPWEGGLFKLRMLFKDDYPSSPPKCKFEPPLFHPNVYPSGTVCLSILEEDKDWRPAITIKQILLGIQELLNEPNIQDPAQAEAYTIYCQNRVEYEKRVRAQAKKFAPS
Assay: blockers of UBC9-mediated SUMO conjugation – biochemical, AlphaScreen, SUMOylation inhibitor project, confirmation (AID 2018)
Conditions: AlphaScreen in vitro SUMOylation assay; at 35 µM; active compounds read high

Compound | inhibition
C=CCOc1c(Cl)cc(CNc2ccc3[nH]c(=O)[nH]c3c2)cc1OC | 41.5%
Cc1ccc(C)c(S(=O)(=O)C(C#N)c2nc3ccccc3nc2N2CC(C)OC(C)C2)c1 (configuration not stated) | 4.8%
Cn1c(C(=O)N2COCC2(C)C)cc2c(=O)n3ccccc3nc21 | -16.1%
Cc1occc1C(=O)N1CCN(c2ccccc2)CC1 | 19.6%
CCCCn1c(=O)[nH]c2nc3cc(N)ccc3nc2c1=O | 9.9%
Cc1ccc(-n2nc(C)c3c2OC(N)=C(C#N)C3c2ccoc2)cc1 (configuration not stated) | 69% (active)
COc1ccc(N2C3=C(CC4=C2CCCC4=O)C(=O)CCC3)cc1 | 19.3%
CCCCn1c(NC(C)=O)c(C#N)c2nc3ccccc3nc21 | 15.5%
Cc1nn(-c2ccccn2)c2c1C(=O)C(Br)CC2 (configuration not stated) | 97.2% (active)
Cc1ccc(C)c(S(=O)(=O)C(C#N)c2nc3ccccc3nc2N2CCOCC2)c1 (configuration not stated) | 9.2%
Cc1cc(/C=N/n2c(COc3ccccc3C)nc3ccccc3c2=O)c(O)c([N+](=O)[O-])c1 | 102% (active)
CC(=O)Oc1c(/C=C(\C#N)C(N)=O)[nH]c2ccccc12 | 21.9%
O=c1c2ccccc2nc2n1CCC2 | 97.9% (active)
COc1ccccc1NC(=O)Nc1ccnn1Cc1cccs1 | 16.5%
O=C(CSc1nnc(SCc2ccccc2)s1)N/N=C/C=C\c1ccco1 | 65% (active)
Clc1ccc(-c2nnc3c4ccccc4nc(N4CCOCC4)n23)cc1Cl | 4%
CCc1ccc2c(c1)c1nc(C)sc1n2CC | 20.9%
COc1ccc2c(c1)CC/C(=C\Nc1ccc3c(c1)OCO3)C2=O | 97.5% (active)
COc1cc(/C=C2/C(=O)N(c3ccccc3)N=C2C)ccc1OS(=O)(=O)c1ccccc1 | 91.3% (active)
CCOC(=O)N1CCN(C(=O)c2cccn3c(=O)c4cc(Cl)ccc4nc23)CC1 | 11%
Cc1cccc(NC2=C(NCCO)C(=O)c3ccccc3C2=O)c1 | 82% (active)
Cn1nccc1NC(=O)Nc1cccc(Cl)c1 | 10.6%
CCOC(=O)c1c(NC(=O)c2ccco2)n(C2CCCCC2)c2nc3ccccc3nc12 | 63.5% (active)
Cn1c(=O)c(Nc2ccc(O)cc2)c2c3c(cccc31)C(=O)c1ccccc1-2 | 91.8% (active)
COc1ccc(-c2cc(-c3ccccc3)n3ncnc3n2)cc1 | 5.5%

Compound | inhibition
Cc1onc(-c2ccccc2Cl)c1C(=O)NCc1ccco1 | 32.5%
CCOc1ccc(C2C=C(c3ccccc3)Nc3ncnn32)cc1 (configuration not stated) | 13.5%
O=C(CCc1ccccc1)NNc1cc(N2CCCCC2)nc(N2CCCCC2)n1 | 50% (active)
Cc1oc(-c2ccc(F)cc2)cc1-c1nn2c(-c3ccoc3C)nnc2s1 | 22.7%
O=C1C2C3C=CC(C3)C2C(=O)N1CNc1ccc(O)cc1 (configuration not stated) | 92.9% (active)
CN(C)c1cccc2cccc(N(C)C)c12 | 3.1%
CC(C)(C)c1cnnn1-c1cccc([N+](=O)[O-])c1 | 5.8%
Cn1c(C(=O)NCC2CCCO2)cc2c(=O)n3ccccc3nc21 (configuration not stated) | -2.8%
CC(C)c1ccc(S(=O)(=O)/N=C2/C=CC(=O)c3ccccc32)cc1 | 102% (active)
N#Cc1c(N2CCN(c3ccc(F)cc3)CC2)nc(N)c2c(N)nc3c(c12)CC(=O)N3C1CC1 | 37.6%
CC(=O)N1C(=S)NC(=O)/C1=C1/C(=O)N(CC(=O)Nc2cccc(C)c2)c2ccccc21 | 12.6%
CN(C)c1cccc2c(C=C(C#N)C#N)ccc(N(C)C)c12 | 19.4%
CN(C)/C=N/c1nc2nccc(-c3ccc(F)cc3)n2n1 | 1.6%
O=C1C=C(NCc2ccccc2)c2ccccc2C1=O | 102% (active)
CCOC(=O)c1c(C)oc2c1C(=O)c1ccccc1C2=O | 47.8% (active)
CC(=O)OCCNc1cc(SCc2ccco2)c2nonc2c1[N+](=O)[O-] | 87.5% (active)
CCC(=O)N1CCc2cc(S(=O)(=O)NC(C(=O)NCc3ccc(C)cc3)C(C)C)ccc21 (configuration not stated) | 37.4%
COCCNC(=S)Nc1cccc2cnccc12 | -7.2%
O=C(NCc1ccco1)Nc1ccc2snnc2c1 | 11%
COC12NC(=O)N(C)C1(OC)C(=O)N(C)C(=O)N2C (configuration not stated) | -6.8%
COc1cccc2c1C(=O)c1ccc3ccccc3c1C2=O | 75.8% (active)
CCOc1ccccc1Oc1c(C)oc2c(CN3CCN(C)CC3)c(O)ccc2c1=O | -5.4%
COCCN=c1scc(-c2ccco2)n1/N=C/c1ccc(O)c(O)c1O | 82.6% (active)
COc1ccccc1/C=C/C=N/NC(=O)c1cc(-c2ccco2)[nH]n1 | 60.4% (active)
Nc1cccc2cnccc12 | 45.1% (active)

Compound | inhibition
N#Cc1c(N(CCO)CCO)nc(N)c2c(N)nc3c(c12)CC(=O)N3Cc1cccs1 | 52.9% (active)
CCc1ccc(NC(=S)Nc2cccc3cnccc23)cc1 | 69.6% (active)
COc1cccc(/C=N/NC(=O)C(=O)N/N=C/c2cccc(OC)c2O)c1O | 98.6% (active)
Cc1[nH]n(-c2ccccc2)c(=O)c1C(c1cccc([N+](=O)[O-])c1)c1c(C)[nH]n(-c2ccccc2)c1=O | 79.1% (active)
O=C(Nc1ccc2nc(-c3ccco3)c(-c3ccco3)nc2c1)N1CCN(c2ccccn2)CC1 | 76.6% (active)
Cc1ccc(Sc2cc(NCCCO)c([N+](=O)[O-])c3nonc23)cc1 | 35.8%
CCCCNC(=O)Oc1c(Br)cc2sc(=O)oc2c1Br | 88.3% (active)
CCCN(CC1CC1)c1nc(N)c2c(N)nc(OC)cc2c1C#N | 16.9%
C=CCn1c(SCC(=O)N2N=C(c3ccco3)CC2c2ccco2)nnc1-c1ccncc1 (configuration not stated) | 3.2%
Cc1cccc(C(=O)O)c1NC(=O)c1ccc(F)cc1 | 2.9%
COc1ccc2c(c1)-c1nc(/N=C/c3ccc(O)cc3)sc1CC2 | 30.9%
CCN(c1ccccc1)c1cc2ccccc2c(=O)[nH]1 | 35.3%
Oc1ccccc1N=Cc1c(O)ccc2ccccc12 | 56.9% (active)
CCOC(=O)c1ccc(N2C(=O)c3n[nH]c(-c4ccco4)c3C2c2ccc([N+](=O)[O-])cc2)cc1 (configuration not stated) | 34.2%
COc1ccc2c(c1)-c1nc(/N=C/c3cccc(OC)c3O)sc1CC2 | 28.4%
C/C(CCc1ccco1)=N\NC(=O)CNc1cccc2ccccc12 | 6.1%
Cc1cc(/C=C2\SC(=S)NC2=O)c(C)[nH]1 | 65.4% (active)
CSCC[C@H](NC(=O)Cc1c(C)c2c(cc(C)c3c(C)c(C)oc32)oc1=O)C(=O)O | 19.6%
Cc1cccc(S(=O)(=O)C(C#N)c2nc3ccccc3nc2N2CCCC2)c1 (configuration not stated) | 28.3%
O=C(c1cccn2c(=O)c3cc(Cl)ccc3nc12)N1CCOCC1 | 5.9%
O=C(N/N=C/c1ccc(N2CCOCC2)cc1)c1ccccc1NS(=O)(=O)c1cccs1 | 17.4%
Oc1oc(-c2ccccc2)nc1C=Nc1cccc2ccccc12 | -77.5%
O=C(Cc1cc(=O)[nH][nH]1)N/N=C/c1cccc2ccccc12 | 47.2% (active)
CCc1c(C)c2cc(Cl)c(O)c(CN(C)C)c2oc1=O | 14.3%
CCOC(=O)COc1nc(-c2ccco2)cc(-c2ccco2)c1C#N | -28.4%

Compound | inhibition
CCOC(=O)c1c(NC(=O)C2C3C=CC(CC3)C2C(=O)O)sc(C)c1CC (configuration not stated) | 20%
Cc1[nH]n(-c2ccccc2)c(=O)c1C(C[N+](=O)[O-])c1ccc(Br)cc1 (configuration not stated) | 101% (active)
C(=N\C(/N=C/c1ccco1)c1ccco1)/c1ccco1 | 30%
Cc1ccc(C2Nc3cccc4cccc(c34)N2)s1 | 71.9% (active)
[O-]/C(=C(\C(=S)Nc1cccc2ccccc12)[n+]1ccccc1)c1ccc(Cl)s1 | 53.6% (active)
Cc1ccc(-c2[nH]ncc2/C=N/n2c(C)nc3ccccc3c2=O)cc1 | 66.8% (active)
CCOC(=O)N1CCN(C2=C(NS(=O)(=O)c3ccc(C)cc3)C(=O)c3ccccc3C2=O)CC1 | 85.2% (active)
CN(C)S(=O)(=O)c1cc(NC(=O)CNCc2ccccc2)ccc1Cl | -19.5%
OCCNC(=S)Nc1ccc2nsnc2c1 | 54.8% (active)
Cc1cc(=O)[nH]c(SCC(=O)Nc2cccc(C(F)(F)F)c2)n1 | -20.9%
O=c1oc(-c2cccs2)nc2sc3c(c12)CCC3 | -2.8%
C[n+]1cccc2cccc([O-])c21 | 101% (active)
Fc1ccc(-c2nc3cnccn3c2NC2CCCC2)cc1 | -43.2%
O=[N+]([O-])c1ccc(C2Nc3cccc4cccc(c34)N2)cc1 | 49.3% (active)
CN(C)c1cc(Nc2cccc(O)c2)c([N+](=O)[O-])c2nonc12 | 43.3% (active)
Oc1ccc(Br)cc1CNc1cccc2cccnc12 | 61.8% (active)
CCOc1ccc(C=Nc2cccc3ncccc23)cc1 | 23.5%
COc1ccccc1Oc1c(C)oc2cc(OC(=O)c3ccco3)ccc2c1=O | 18.7%
Nc1ccc(-c2nc3ccc(N)cc3[nH]2)cc1 | -8.6%
Cc1ccc(S(=O)(=O)C(C#N)c2nc3ccccc3nc2N2CC(C)OC(C)C2)cc1C (configuration not stated) | 22.8%
COc1cc(/C=C2\C(=O)N(CCC#N)N=C2C)ccc1OCC(=O)Nc1ccccc1 | 12.4%
CC(O)C(=O)N/N=C/c1cccc(Cl)c1Cl (configuration not stated) | -34.7%
